Test results reported in PubChem BioAssay (NCATS).
Results filed as inconclusive are left out. Calls of active or inactive are those of the source. Calls follow the shape of the dose curve; as a rule, active = well fitted inhibition curve with a large enough effect; inconclusive = small, poorly fitted or top-dose-only effect; inactive = flat fitted curve, though single readings scatter.

These compounds were tested on 7G8 (assay: qHTS profiling for inhibitors of Plasmodium falciparum proliferation (AID 504749; also: nearly all actives have a fitted effect of over 60% in size;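 as to activity, negative = inhibition: 0% = DMSO vehicle and full inhibition = artemisinin control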)). Settings: P. falciparum in erythrocytes, SYBR Green DNA, 72 h; series mostly up to 28.7 µM; activity, negative = inhibition: at the top concentration.
Method in brief: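 Quantitative HTS: compounds pinned into medium, infected erythrocytes added (0.3% parasitemia, 2.5% hematocrit), 72 h culture at 37 C under 5% CO2. Saponin/Triton lysis with SYBR Green I, overnight RT, then fluorescence read.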
Potency is read from the fitted curve at half-maximal effect.

activity, negative = inhibition, inactive:
CCCCCCCCCCCCCCCC(=O)OC[C@H](O)[C@H]1OC[C@@H](O)[C@@H]1O -1.48%, C[C@H]1OC(OC2C(O)[C@@H](O)C(OC3C(O)[C@@H](O)C(O)O[C@@H]3CO)O[C@@H]2CO)[C@H](O)C(O)C1N[C@H]1C=C(CO)[C@@H](O)[C@H](O)C1O (stereo not given in full) -2.26%, CCN(CC)CC(=O)Nc1c(C)cc(C)cc1C -16.5%, CC(=O)N[C@H]1[C@H](O[C@@H]2c3ccc(c(Cl)c3)Oc3cc4cc(c3O[C@@H]3O[C@H](CO)[C@@H](O)[C@H](O)C3C)Oc3ccc(cc3Cl)C[C@H]3NC(=O)[C@@H](N)c5ccc(O)c(c5)Oc5cc(O)cc(c5)[C@H](NC3=O)C(=O)N[C@H]4C(=O)N[C@H]3C(=O)N[C@@H]2C(=O)N[C@@H](C(=O)O)c2cc(O)cc(O[C@H]4O[C@H](CO)[C@@H](O)C(O)[C@@H]4O)c2-c2cc3ccc2O)O[C@H](CO)[C@@H](O)[C@@H]1O (stereo not given in full) -18.5% [at 12.8 µM], NC(=O)c1ncn(C2OC(CO)C(O)C2O)c1N (stereo not given) 13.3%, CC1(Cn2ccnn2)[C@H](C(=O)O)N2C(=O)C[C@H]2S1(=O)=O (stereo not given in full) 3.16%, CN(C)CC/C=C1\c2ccccc2COc2ccc(CC(=O)O)cc21 8.77%

Potency, active:
CCCCC(=O)OCC(=O)[C@]1(O)Cc2c(O)c3c(c(O)c2[C@H](OC2CC(NC(=O)C(F)(F)F)C(O)C(C)O2)C1)C(=O)c1c(OC)cccc1C3=O (stereo not given in full) 1.26 µM, C[C@H]1[C@@H](OC(=O)CCC(=O)O)OC2OC3(C)CC[C@H]4[C@H](C)CC[C@@H]1[C@@]24OO3 (stereo not given in full) 0.0014 µM, CCCC(=O)O[C@]1(C(=O)COC(C)=O)CC[C@H]2C3C[C@H](F)C4=CC(=O)C=CC4(C)[C@@]3(F)[C@@H](O)CC21C (stereo not given in full) 11.2 µM
